Assay results taken from ChEMBL document CHEMBL4513216, “Probing the Open Global Health Chemical Diversity Library for Multistage-Active Starting Points for Next-Generation Antimalarials” (ACS Infect Dis, 2020).
Hit rate of the full screen: of about 68,000 compounds, about 2,700 (4%) showed an effect of 50% or more. This excerpt belongs to a sample that is enriched for strong results.

Test system: Plasmodium berghei
Experiment: Screen against P. berghei liver stage (PbLuc), transformed with Luciferase, at 2uM
Format: functional, HepG2
Conditions: tested at 2 uM

Row | Compound | INHIBITION
1 | O=C(CC1CC1)N1CCc2ncc(Cn3cncn3)n2CC1 | 31.73%
2 | CCOc1ccc(Cl)cc1C1CCCCN1 (configuration not stated) | 14.61%
3 | CCN1CCC(CC(=O)NCc2nc(C)cc(C)n2)CC1 | -28.09%
4 | CCCSCC(=O)N1C[C@H]2CC[C@@H](C1)N(Cc1ccccn1)C2=O | 60.9%
5 | O=C(C1COc2ccccc2C1)N(CCO)Cc1ccccc1 (configuration not stated) | -49.31%
6 | CC(C)[C@@H]1CN(C(=O)C2(c3ccccc3)CC2)C[C@H]1C(=O)O | 69.67%
7 | CC[C@H]1CN(S(=O)(=O)c2ccc(OC)cc2)CC[C@H]1CC(=O)O | 45.73%
8 | COc1cc(CN(C)C(=O)Cc2c(C)nn(C)c2C)ccc1OC(F)F | -51.9%
9 | CCNC(=O)c1ncn2c1CN(C)S(=O)(=O)c1ccccc1-2 | -64.43%
10 | Cc1ccc(C2COCCN2C(=O)c2ccsc2)o1 (configuration not stated) | 16.01%
11 | c1cnc(NC[C@@H]2CCC[C@@H]3CN(Cc4csnn4)C[C@@H]32)nc1 | 55.7%
12 | Cn1cc(CNC2CCc3c(ccc(=O)n3Cc3cccnc3)C2)cn1 (configuration not stated) | 17.69%
13 | Cc1ncsc1CNC(=O)N1CCN(Cc2ccccc2)CC1C (configuration not stated) | 51.4%
14 | O=C(Cn1cccn1)Nc1ccc(N2CCOCC2)cc1 | 45.12%
15 | CC(C)c1nnc(CN(C)C(c2ccccc2)c2ccc(F)cc2)o1 (configuration not stated) | -7.07%
16 | Cc1nc(CN2C[C@@H]3CN(C(=O)c4cccn4C)C[C@@H]3C2=O)cs1 | -32.67%
17 | O=C1NCCN(Cc2cccnc2)C1CC(=O)N1CCc2n[nH]cc2C1 (configuration not stated) | -3.25%
18 | Cc1cc(C(=O)N2CCN(c3nc4c(C)cccc4s3)CC2)no1 | 7.72%
19 | CS(=O)(=O)c1cccc(C(N)c2ccccc2)c1 (configuration not stated) | 35.65%
20 | CCN(C(=O)NCc1cccnc1N(C)C)C(C)c1cccnc1 (configuration not stated) | 57.75%
21 | Cc1cc(C(=O)N2CCOC[C@H](Oc3cnccn3)C2)c(C(F)(F)F)o1 | 52.91%
22 | CS(=O)(=O)c1ccc(C(O)CN2CCC(c3ccn[nH]3)CC2)cc1 (configuration not stated) | 14.82%

Row | Compound | INHIBITION
23 | O=C(O)c1ccccc1-c1ccc(CN2CC(c3ccncn3)C2)o1 | -44.74%
24 | OCCn1nccc1C1CCN(CCOc2ccccc2F)CC1 | 17.31%
25 | CCn1cnnc1C1CCN(C(=O)c2cccc(C)c2C)CC1 | 1.02%
26 | CCCS(=O)(=O)N1Cc2c(ncn2Cc2ccccc2)C[C@H]1C(=O)OC | 39.73%
27 | OCC1(Cc2cccc(Cl)c2)CCCN(c2ncccn2)C1 (configuration not stated) | -16.17%
28 | COCc1cn(CC2CCN(Cc3nc(C)c[nH]3)CC2)nn1 | -37.15%
29 | Cc1nn(CCC#N)c(C)c1CCC(=O)N(C(C)C)C1CC1 | 52.6%
30 | Cn1c(=O)[nH]c2cc(C(=O)OCC(F)F)ccc21 | -67.78%
31 | Cc1cc(C)n(C2CCCN(C(=O)c3cc(C(N)=O)cs3)C2)n1 (configuration not stated) | 20.93%
32 | O=C(Nc1ccccc1)[C@H]1O[C@H](CCN2CCCCC2)CC[C@@H]1O | 4.04%
33 | COc1ccc(C[C@H]2CN(C(=O)c3ccc(C)nc3)CC[C@@H]2OC)cc1 | 15.57%
34 | Cn1ccc(C(=O)N2CCC(Cc3cccc4cccnc34)C2)n1 (configuration not stated) | 9.79%
35 | O=C(NCCc1nnc2n1CCCCC2)N1CCC2(CCOC2)C1 (configuration not stated) | 69.67%
36 | O=C(c1cocn1)N1C[C@H]2CCC[C@@]2(COc2ccccn2)C1 | -14.27%
37 | COc1cccc(CC(=O)N2CCc3ncnc(C)c3CC2)c1 | 19.49%
38 | Cc1csc2c(=O)n3c(nc12)CCN(C(=O)c1ccnn1C)CC3 | 19.07%
39 | Cc1ccc(N2C[C@H]3OCC[C@H]3[C@H](C(=O)NCc3ccco3)C2)nn1 | 65.78%
40 | CC(=O)N1CC[C@H]2OCC[C@@]2(C(=O)NCc2cnc(C)cn2)C1 | -41.74%
41 | COCC(=O)N1CCC(c2nccn2CC2CC2)CC1 | -34.68%
42 | OC1(CNCCc2csc(-c3ccncc3)n2)CCCNC1 (configuration not stated) | 10.72%
43 | CC(NC(=O)Nc1cccnc1N1CCOCC1)c1ccncc1 (configuration not stated) | 0.45%
44 | Cc1c(Br)cccc1C(=O)NCC1CCNCC1 | 5%

Row | Compound | INHIBITION
45 | CCN(CC1CCOC1)C(=O)c1ccn(-c2ccc(OC)cc2)n1 (configuration not stated) | -8.85%
46 | CCc1c(C)nc(SCc2ccccn2)[nH]c1=O | 50.67%
47 | CC(=O)Nc1ccc(S(=O)(=O)N2CCOC(Cn3ccnc3)C2)cc1 (configuration not stated) | 1.92%
48 | Cc1csc(N2CCN(Cc3ccccn3)CC2C)n1 (configuration not stated) | -13.94%
49 | Cc1ccc(CN2C(=O)CCC23CCC(NC2CCOC2)CC3)cc1 (configuration not stated) | 29.85%
50 | CCCNc1ccc(C(=O)NCCc2cccc(OC)c2)cn1 | 19.09%
51 | Cc1cc(C(=O)NC2CCCCNC2=O)c(=O)[nH]c1C (configuration not stated) | 52.08%
52 | CCCN(C(=O)c1ocnc1C)C1CCCN(Cc2ccccc2)C1 (configuration not stated) | 4.72%
53 | CC(CCN1CCC(n2cc(CCO)nn2)CC1)c1ccccc1 (configuration not stated) | 30.89%
54 | CNC(=O)C1CCN(Cc2nc(-c3ccc(SC)cc3)oc2C)C1 (configuration not stated) | 13.94%
55 | Cc1c(C)n2c(SCC(=O)N3CCOCC3)nnc2[nH]c1=O | 33.59%
56 | COCCN(Cc1ccc(C)o1)C(=O)Nc1ncc(C)s1 | 62.51%
57 | Cc1noc([C@H]2C[C@@H]3CCN(C(=O)N(C)C)C[C@H]3O2)n1 | -7.58%
58 | COc1cn(-c2ccccc2)nc1C(=O)NCCCN1CCCC(C)C1 (configuration not stated) | 20.11%
59 | Cc1cccc(CN2C[C@@H]3COC[C@H](NS(C)(=O)=O)[C@@H]3C2)n1 | 32.85%
60 | Cc1ccc(CN2CCc3c(COCC4CC4)nn(C)c3C2)s1 | 22.12%
61 | CCNC(=O)N(C)C(c1cccc(F)c1)c1ccccn1 (configuration not stated) | 51.21%
62 | Cn1ccnc1-c1nc(N2CCCCC2)ncc1-c1ccccc1F | -29.24%
63 | Cc1cc(N2CCC(O)(CN(C)C(=O)CCN)CC2)c2cnccc2n1 | 57.47%
64 | O=C1CC[C@H]2CN(Cc3cccc(F)c3)CC[C@H]2N1CCc1c[nH]cn1 | -13.3%
65 | Cn1cccc1CN1CCC2(CC1)CN(c1ncccn1)CCO2 | -8.63%
66 | O=C(C1CCOCC1)N1C[C@@H]2CC[C@H]1CN(C1Cc3ccccc3C1)C2 | 27.33%

Row | Compound | INHIBITION
67 | O=C(O)Cn1ccc(=O)c2cc(F)ccc21 | 3.88%
68 | N#CCCN(c1ccc(F)cc1)S(=O)(=O)CC1CCCCO1 (configuration not stated) | -7.39%
69 | Fc1ccc2c(c1)nc1n2[C@@H](CNCc2nccs2)COC1 | 61.42%
70 | CS(=O)(=O)N[C@@H]1CN(C(=O)c2cccnc2)[C@@H]2CCCO[C@@H]21 | -13.61%
71 | Cc1noc([C@H]2COC[C@H]3CN(C(=O)Cc4ccccc4F)C[C@H]32)n1 | 15.89%
72 | CC(C)(C)CCNc1nccc(-c2c[nH][nH]c2=O)n1 | 22.5%
73 | COCCOCCC(=O)Nc1c(-c2ccc(F)cc2)ncn1C | 35.68%
74 | COCCC(=O)N1CCC2(COCc3cnc(-c4ccccc4)nc32)C1 (configuration not stated) | 50.32%
75 | CC1CN(CC(=O)N2CCOCC2)CCN1Cc1nccn1C (configuration not stated) | 66.27%
76 | CC(C)N1CCN(c2ccc3ccc(C(=O)NC4CCCC4)cn23)CC1 | 50.17%
77 | Cc1ncnc2c1CCN(CC1CCOC1)CC2 (configuration not stated) | 8.73%
78 | COCCN1CCN(Cc2coc(-c3ccccc3Cl)n2)CC1 | 11.9%
79 | Cc1ccc(N2CC3(COCCN(Cc4cccnc4)C3)OCC2=O)s1 (configuration not stated) | -5.44%
80 | Cc1cn(Cc2ccc(F)c(F)c2)nc1N | 17.69%
81 | CC(C)(C)CNCC1(O)CCCN(Cc2ccccc2F)C1=O (configuration not stated) | 36.66%
82 | Cc1cc(C2CCCN(S(=O)(=O)c3cn[nH]c3)C2)ccn1 (configuration not stated) | 49.07%
83 | COc1ccc(CCN2C(=O)O[C@@H]3CN(C)C[C@@H]32)cc1 | -7.29%
84 | Cc1ccc(CN2CCn3cc(CN4CCN(C)CC4)nc3C2)cc1 | 18.32%
85 | CC(C)(CN1CCC(Cc2ccc(CO)cc2)C1)N1CCOCC1 (configuration not stated) | -57.88%
86 | CNc1ccnc(N2C[C@H]3CC[C@@H](C2)N(CCOC)C3=O)n1 | 40.51%
87 | O=C(Cn1ccc(=O)[nH]c1=O)NCc1cccnc1OCC(F)(F)F | 51.76%
88 | CC(=O)NC1CCCN(C(=O)NCc2cccnc2N(C)C)C1 (configuration not stated) | 20.71%

Row | Compound | INHIBITION
89 | c1cnc(-c2nn3c(CN4CCCCC4)nnc3s2)cn1 | 7.91%
90 | OCc1n[nH]c(-c2ccc(F)cc2)n1 | 27.8%
91 | CCc1nnc2n1CCN(Cc1csc(-c3ccc(C)o3)n1)C2 | 58.49%
92 | COCc1ccc(C(=O)N2CC[C@H](O)[C@@H](n3ccnc3)CC2)cc1 | -7.01%
93 | O=C(Nc1ccc(F)cc1F)N(CCC(F)(F)F)C[C@H](O)CO | 66.83%
94 | CCn1c(-c2ccccc2)nn(CC(=O)NCCc2ccc(C)s2)c1=O | 47.25%
95 | Cc1cc(NCCc2nnc(N)s2)nc(-c2ccccc2)n1 | 7.02%
96 | O=C(NCc1ccccc1OCC1CC1)C1CCOC1 (configuration not stated) | 14.82%
97 | CCc1cc(NC(=O)C2CCCN(C(=O)c3ccncc3)C2)[nH]n1 (configuration not stated) | -7.81%
98 | O=C1[C@@H]2CCN(Cc3ccoc3)C[C@@H]2OCCN1Cc1cccc(F)c1 | 20.41%
99 | Cn1cc(C2COC3(CCN(C(=O)Cn4cccn4)CC3)C2)cn1 (configuration not stated) | 12.36%
100 | COc1cc(N2C[C@@H]3COC[C@]3(COc3ccc(C#N)cn3)C2)ncn1 | -15.95%
101 | COCCCn1cnnc1C(C)NC(=O)c1[nH]c2ccc(C)cc2c1C (configuration not stated) | 23.6%
102 | O=S(=O)(NCCCn1cccn1)c1ccc2c(c1)CCC2 | 42.26%
103 | CN1CCCCC[C@@H]2[C@@H]1[C@H](c1ccccc1)CN2C(=O)c1cccnc1 | 31.28%
104 | CCS(=O)(=O)N1CCC2(CC1)CN(c1cncnc1)C(=O)CO2 | -28.81%
105 | Cc1ccccc1CCC1CCCN(Cc2nnc(-c3ccco3)o2)C1 (configuration not stated) | 55.7%
106 | Cc1ccc(S(=O)(=O)NCc2cccc(C(=O)N3CCCC3)c2)cc1F | 47.84%
107 | O=C(c1cn(CC(=O)N2CCCCC2)c2ccccc12)C1CC1 | -27.61%
